Source: PubChem
PLK1 PBD block – blocks phosphopeptide binding to human PLK1 polo-box domain; Potency, µM, for the others: max response, negative = inhibition, usual class: inhibitors; Plk1 PBD binding of FITC phosphopeptide, fluorescence polarization; AID 720504; 2.8% of 360,000 active; P53350; also: series mostly up to about 57 µM; nearly all actives have a fitted effect of over 65% in size
Target sequence (P53350 whole entry, looked up, the tested form may be a part): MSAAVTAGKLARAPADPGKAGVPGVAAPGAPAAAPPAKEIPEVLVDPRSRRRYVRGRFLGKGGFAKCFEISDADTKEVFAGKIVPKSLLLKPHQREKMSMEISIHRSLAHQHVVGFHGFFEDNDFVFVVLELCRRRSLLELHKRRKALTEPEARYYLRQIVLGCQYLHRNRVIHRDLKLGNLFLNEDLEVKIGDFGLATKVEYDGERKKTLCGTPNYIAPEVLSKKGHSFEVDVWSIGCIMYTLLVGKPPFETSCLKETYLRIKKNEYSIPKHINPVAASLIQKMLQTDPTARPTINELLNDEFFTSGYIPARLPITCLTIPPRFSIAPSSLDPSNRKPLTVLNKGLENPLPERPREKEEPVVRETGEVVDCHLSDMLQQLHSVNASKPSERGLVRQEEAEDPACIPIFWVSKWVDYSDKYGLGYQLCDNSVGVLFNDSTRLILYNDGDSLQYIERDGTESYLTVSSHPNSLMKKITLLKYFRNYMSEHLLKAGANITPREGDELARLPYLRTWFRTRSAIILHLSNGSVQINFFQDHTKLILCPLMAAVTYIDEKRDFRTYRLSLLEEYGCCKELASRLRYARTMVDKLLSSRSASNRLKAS
DT40 TDP1 CPT – growth inhibition of DT40 Tdp1-/-;hTDP1 cells with camptothecin (screen for TDP1 inhibitors); 12% of 420,000 active; Potency, µM (titrated, usually from 46.2 µM), inactives show at the highest dose activity change, negative = growth inhibition, most hits filed as inhibitors; chicken DT40 Tdp1-/-;hTDP1 cells + 20 nM CPT, ATP luminescence, 48 h; also: nearly all actives have a fitted effect of over 55% in size
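Chicken DT40 Tdp1-/- cells stably complemented with human TDP1 were seeded at 400 cells/well in medium containing 20 nM camptothecin, exposed to pin-transferred compounds, and grown at 37 °C for at least 48 hr. Viability was read as ATP luminescence.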
GCN5L2 inh – inhibitors of human GCN5L2 histone acetyltransferase; Q92830; GCN5L2 HAT assay, ThioGlo1 CoA-SH fluorescence; Potency, µM (top dose mostly 58.9 µM), without a hit: top-dose activity change, negative = inhibition, usual class: inhibitors; 0.21% of 390,000 active
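GCN5L2 (20nM final) in 50mM HEPES, 0.1mM EDTA pH 7.5, 0.01% Tween-20 was preincubated 15 min at room temperature with compound, then given ThioGlo1 (50uM), H3(1-25) peptide (75uM) and acetyl-CoA (70uM); CoA-thiol fluorescence (Ex340/Em540) was read at 0 and 20 min.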
TDP1 cell noCPT – qHTS for Inhibitors of human tyrosyl-DNA phosphodiesterase 1 (TDP1): qHTS in cells in absence of CPT | DT40 Tdp1-/- hTDP1 cells, no CPT, ATP luminescence, 48 h | Potency, µM (doses to about 46.2 µM), without a hit: top-dose activity change, negative = growth inhibition, hits mostly inhibitors | 15% of 420,000 active; also: nearly all actives have a fitted effect of over 55% in size
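No-CPT arm: Tdp1-/-;hTDP1 DT40 cells (400/well) plus compounds, incubated ≥48 hr at 37 °C. Readout CellTiter-Glo luminescence.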
TDP1 inh – TDP1 (human) enzyme inhibition; Q9NUW8; recombinant TDP1, AlphaScreen DNA substrate cleavage; Potency, µM (doses to about 130 µM), without a hit: at the highest dose activity change, negative = inhibition, hits mostly inhibitors; 0.28% of 350,000 active; AID 485290; also: nearly all actives have a fitted effect of over 40% in size
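Compounds were preincubated with Tdp1 (1 nM final) for 15 min at room temperature before substrate (15 nM final) started a 5 min reaction; beads (10 ug/ml final) were then added for 10 min before AlphaScreen detection.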
VDR inh – vitamin D3 receptor (human) inhibition; P11473; VDR-SRC2-3 peptide fluorescence polarization, 2 h; Potency, µM, without a hit: max response, negative = inhibition, actives largely listed as inhibitors; 0.93% of 400,000 active; AID 504847
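Two reagent solutions held at 4 deg C in the dark were dispensed, compounds pinned at 23 nl, and the mixture incubated 2 h at room temperature. Read-out: fluorescence polarization of VDR–SRC2-3 peptide binding.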
* marks the source's active call; other numbers are inactive results; ? = inconclusive; . = no result shown; [ ] = remark or other dose. The list is not random: actives were taken first. Their share in the collection is about 18%. Calls follow the shape of the dose curve; as a rule, active = well fitted curve in the direction sought with a large enough effect; inconclusive = small, poorly fitted or top-dose-only effect, or another doubt; inactive = no such curve, though single readings can be large; an effect the other way counts as inactive or inconclusive. % is scaled to controls: 0 for no effect and ±100 for the full control effect; potency is read from the fitted curve at half-maximal effect.

SMILES | PLK1 PBD block | DT40 TDP1 CPT | GCN5L2 inh | TDP1 cell noCPT | TDP1 inh | VDR inh
OCCn1c(-c2ccc3c(c2)OCO3)csc1=Nc1ccccc1 | -17% | 16µM* | -7% | 21µM* | 6% | -19%
CCOC(=O)c1c(S(=O)(=O)N2CCN(c3ccccc3OC)CC2)c(C)n(C)c1C | . | ? | -2% | ? | 7% | 4%
COCCN(Cc1ccccc1)C(=O)c1cccc(S(=O)(=O)N2CCCc3ccccc32)c1 | 3% | 13µM* | -7% | 9.2µM* | 1% | -4%
COC(=O)c1c(NC(=O)C2CCCCC2C(=O)O)sc2c1CCCCC2 (stereo not given) | 24µM* | -3% | 1% | -23% | -3% | -15%
COc1cccc(C(=O)NC2C(=O)N3C(C(=O)O)=C(COC(C)=O)CSC23)c1 (stereo not given) | 21µM* | -18% | 0% | -2% | -10% | ?
Cc1ccc(-c2c(CN3CCN(c4cc(Cl)ccc4C)CC3)csc2C)cc1 | . | 16µM* | -4% | ? | -3% | 5%
Cc1ccc(-n2c(=O)c3c(c4cc(C)ccc4n3C)n(CC(=O)N3CCCC3)c2=O)cc1 | . | -16% | -16% | ? | -1% | 3%
O=C(NC1CCCc2c1cnn2-c1ccc(F)cc1F)c1ccccc1N1CCOCC1 (stereo not given) | -7% | ? | -24% | 23µM* | 3%[56.1 µM] | 2%
CCc1cccc(C)c1NC(=O)c1cc(S(=O)(=O)N(Cc2ccc(C(=O)OC)cc2)Cc2ccc(OC)c(OC)c2)ccc1F | . | ? | 2% | ? | 10% | 3%
COc1cc(CNCCO)cc(Br)c1OCc1cccs1 | -5% | -17% | -8% | 29µM* | 1% | 16%
O=C(NCc1cccc(C(F)(F)F)c1)c1cccc(S(=O)(=O)NCc2ccccc2)c1 | 0% | ? | -8% | 23µM* | 3% | -2%
CNC(=O)CCc1ccc(OC)cc1 | -7% | 3% | -5% | -6% | . | 15%
Oc1c(C(c2ccc(Cl)cc2)N2CCC3(CC2)OCCO3)sc2nc(-c3ccco3)nn12 (stereo not given) | . | -18% | -5% | -20% | 3% | 21%
Cn1cccc1C(=O)Nc1nc(-c2ccccn2)cs1 | ? | 2.6µM* | -6% | 4.1µM* | -3% | -23%
CCCNC(=S)N1CCC(C(=O)c2ccc(F)cc2)CC1 | -3% | 15µM* | -4% | 16µM* | 2% | 128%
COCc1cc(C)nc2c1C(=O)NC(c1ccc(F)cc1)N2Cc1ccccc1 (stereo not given) | . | -7% | 1% | -16% | 9% | 4%
COc1ccc(CCNc2nc(SCc3cccc(F)c3)nc3ccccc23)cc1OC | . | 16µM* | 0% | ? | -1% | 7%
O=C(N1CCOCC1)C12OC3CC(CC(C3)O1)O2 | -8% | -2% | . | -11% | . | .
N#CN1CCC(NC(=O)c2cccc(C(F)(F)F)c2)CC1 | . | . | . | . | 0% | .
CC(C)(C)c1ccc(S(=O)(=O)Nc2noc3ccccc23)cc1 | -14% | -22% | 8% | -19% | . | -5%
COc1ccc(CNc2ncnc3onc(C)c23)cc1 | . | 16µM* | 16% | 13µM* | 1% | 6%
CC(C)CCNC(=O)NC(=O)CSc1ncccn1 | 1% | 3% | -8% | 5% | -3% | -8%
COc1ccc(CCNC(=O)c2ccc(CS(=O)(=O)Cc3ccc(C)cc3)o2)cc1OC | 4% | ? | . | 23µM* | . | .
CC(C)=CCCC(C)NC(=O)NC1CCCCC1 (stereo not given) | -12% | ? | -1% | 16µM* | 3% | -8%
Cn1c(=O)c2sccc2n2c(CCCC(=O)Nc3ccc(Oc4ccc(Cl)cc4)cc3)nnc12 | . | ? | -15% | 18µM* | 0% | 4%
SMILES | PLK1 PBD block | DT40 TDP1 CPT | GCN5L2 inh | TDP1 cell noCPT | TDP1 inh | VDR inh
CC(C)C(C(=O)NC1CCCC1)N1CCN(c2ncccc2C#N)CC1 (stereo not given) | -23% | -1% | . | 1% | . | .
CCC1CCCCN1C(=O)c1ccc([N+](=O)[O-])o1 (stereo not given) | -7% | ? | -6% | -20% | . | 3%
Cc1nc(CS(=O)(=O)c2ccccc2)cc(N2CCOCC2)n1 | 3µM* | 9.2µM* | -11% | 9.2µM* | 9% | -26%
COCCCNC(=O)C[C@H]1C[C@H](C(=O)N(C(C)C)C(C)C)[C@@]2(C)c3[nH]c4cc(-c5ccco5)ccc4c3CCN2C1=O | -12% | 16µM* | -5% | 23µM* | 2%[56.1 µM] | -3%
O=c1[nH]nc(Cc2ccccc2)c2ccccc12 | -4% | 7.3µM* | -2% | -28% | 2% | 4%
COC(=O)c1ccc(-c2nc(-c3ccc(OC)c(OC)c3)no2)cc1 | . | 1% | -1% | ? | 4% | 0%
CS(=O)(=O)c1ccc(C(=O)OCC(=O)NCC2CCCO2)cc1[N+](=O)[O-] (stereo not given) | . | 10µM* | . | 7.9µM* | 1% | -4%
O=C1c2ccccc2C(=O)N1CCCCCCc1ccccc1 | -3% | -5% | -5% | -1% | 35µM* | -9%
CCN1C(=O)c2ccccc2S(=O)c2ccc(C(=O)N3CCN(c4cccc(Cl)c4)CC3)cc21 (stereo not given) | . | ? | -6% | 18µM* | 0% | -7%
COc1ccc(CNCCSc2nnnn2-c2ccccc2)c(OC)c1 | . | ? | -7% | ? | 4% | 4%
COc1cc(/C=C2\SC(=Nc3ccccc3)NC2=O)cc(Cl)c1O | 79% | ? | -8% | ? | . | 5%
N#Cc1ccccc1NC(=O)CC1c2ccccc2Oc2ccccc21 | -11% | 2.1µM* | 8% | 1.8µM* | 3% | 9%
Cc1cccc(NC(=O)Cn2c(=O)n(CCc3ccccc3)c(=O)c3sc4ccccc4c32)c1 | . | 16µM* | -3% | 23µM* | 6% | 6%
COC(=O)c1sccc1NC(=O)CC1C(=O)NCCN1C(=O)Nc1cc(Cl)ccc1OC (stereo not given) | 2% | -22% | 1% | ? | . | -20%
CC1(C)C[C@H]2C3=CCC4[C@@]5(C)CC[C@H](O)[C@](C)(CO)C5CC[C@@]4(C)[C@]3(C)C[C@H]3O[C@@H]1[C@H](O)[C@]32CO (stereo not given in full) | 4% | -2% | -1% | -8% | 0% | 6%
COc1ccccc1Nc1nc(-c2ccccc2)nc2ccccc12 | -19% | ? | -15% | ? | . | -2%
Nc1ccccc1/C=C/c1ccnc2ccccc12 | . | 5µM* | . | 3.2µM* | . | .
C=CCOc1c(CNc2ccc3[nH]c(=O)[nH]c3c2)cccc1OC | 27µM* | -6% | -6% | ? | 6% | -1%
O=C1C2=C(C(=O)c3ccccc31)C1O[C@](CCCCN3C(=O)c4ccccc4C3=O)(Cc3c1ccc1ccccc31)O2 | . | . | -2%[12.7 µM] | . | . | .
O=C1CC(c2nnc(Cc3ccc(F)cc3)o2)CN1c1ccccc1 (stereo not given) | . | 6% | 0% | -3% | -2% | -9%
